This is a sample that favours compounds with a hit; in the whole collection about 2.8% have one here.
Integrin act MD: activates integrin-mediated alleviation for muscular dystrophy | alpha7betagal myoblasts, beta-gal FDG fluorescence, 48 h | Potency, µM (highest dose often 38.3 µM), inactives show at the highest dose activation, most hits filed as activators | 350,000 compounds, 0.064% hits | AID 624291;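 further: potency means the concentration at half of the fitted maximal effect; 100% = response of the positive control SU9516; nearly all actives have a fitted effect of over 60% in size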
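Alpha7betagal+/- myoblasts (passage 13) were plated 16-24 hr, then exposed to compounds (1:260 dilution of DMSO stock) for 48 hours at 37C. After MPER lysis, β-galactosidase reporter activity was read as FDG fluorescence (ex 480/em 540) after 30 minutes.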
PTHR1 agonist: agonists of human PTHR1 parathyroid hormone receptor. Q03431. HEK293 GP2 PTHR1 cells, GloSensor cAMP luminescence, 1 h. Potency, µM (doses to about 115 µM), for the others: top-dose activation, usual class: activators. 410,000 compounds, 0.075% hits. AID 743266; further: potency means the concentration at half of the fitted maximal effect; nearly all actives have a fitted effect of over 55% in size
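HEK-293-derived GP2 cells expressing PTHR1 and a GloSensor cAMP reporter, 3,000/well, plated overnight, given luciferin plus IBMX (each 0.5 mM as added) for 1 h at 37 °C, then compound for 1 h at 37 °C. Luminescence was read after 15 min at room temperature.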
MBNL1-CUG inh: blocks human MBNL1 binding to CUG repeat RNA; 280,000 compounds, 0.036% hits; Potency, µM (series often up to 57.5 µM), for inactives: top-dose activity change, negative = inhibition, hits mostly inhibitors; TR-FRET MBNL1-His/biotin-(CUG)12 binding, 665/545 ratio; Q9NR56; AID 2675; active means well fitted inhibition curve with a large enough effect in the signal ratio, with a control signal flat, not every such curve was filed as active; inconclusive means small, poorly fitted or top-dose-only effect, or effect the other way, or a change in a side signal; inactive means no such curve, though single readings can be large or run the other way; the % refers to the signal ratio; further: potency means the concentration at half of the fitted maximal effect; on the % scale 0 is the no-effect control and ±100 the full control effect
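TR-FRET readout: Ex 340 nm, 665/545 nm emission ratio, normalized to buffer-only (basal) and MBNL1-(CUG)12 controls. Complex of MBNL1-His with Biotin-(CUG)12, compounds 92 nM–58 uM, incubated 60 min at room temperature.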
DRD3 antagonist: antagonists of human D3 dopamine receptor; AID 652054; max response, negative = inhibition, %; D3R cells, DiscoveRx beta-arrestin luminescence, antagonist mode; hits give low values; 360,000 compounds, 2.5% hits; in the data active means max response below about -50%; inconclusive means no clear call, values can overlap the other calls; further: on the % scale 0 is the no-effect control and ±100 the full control effect
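Cells plated overnight at 1500 cells/well, then exposed to library compounds with dopamine controls for 90 minutes at 37 degrees C. DiscoveRx reagent added for 30–60 minutes at room temperature; luminescence read, quantitative HTS format.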
CBFb-RUNX1 inh: CBF-beta/RUNX1 interaction disruption; AlphaScreen CBFb-His/RUNX1-biotin binding, biochemical; Potency, µM (top dose mostly 59.8 µM), inactives show at the highest dose activity, negative = inhibition, usual class: inhibitors; 230,000 tested, under 10 active; further: % of control where 0% means no effect
Target sequence (Q01196 whole entry, looked up): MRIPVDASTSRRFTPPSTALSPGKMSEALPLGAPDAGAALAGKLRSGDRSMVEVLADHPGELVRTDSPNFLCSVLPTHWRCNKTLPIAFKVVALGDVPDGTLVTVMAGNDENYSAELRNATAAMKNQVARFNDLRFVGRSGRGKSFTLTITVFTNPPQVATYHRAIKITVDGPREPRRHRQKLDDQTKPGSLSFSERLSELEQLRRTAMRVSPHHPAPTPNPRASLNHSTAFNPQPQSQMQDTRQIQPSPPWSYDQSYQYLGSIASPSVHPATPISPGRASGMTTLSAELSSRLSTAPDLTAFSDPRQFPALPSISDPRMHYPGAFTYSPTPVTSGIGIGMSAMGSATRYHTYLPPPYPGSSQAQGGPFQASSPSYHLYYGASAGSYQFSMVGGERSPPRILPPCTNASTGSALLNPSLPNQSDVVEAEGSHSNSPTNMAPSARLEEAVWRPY
Target sequence (Q13951 whole entry, looked up): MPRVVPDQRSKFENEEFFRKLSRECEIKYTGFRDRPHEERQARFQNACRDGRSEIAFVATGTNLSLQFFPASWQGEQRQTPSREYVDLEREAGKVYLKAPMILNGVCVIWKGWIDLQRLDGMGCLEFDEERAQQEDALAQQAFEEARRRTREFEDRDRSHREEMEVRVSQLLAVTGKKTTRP
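AlphaScreen proximity signal reports loss of binding between His-tagged CBF-beta and biotin-labelled RUNX1, each at 30 nM. Proteins are pre-associated for 20 minutes, compounds added for 15 minutes, then beads for 90 minutes, all at ambient temperature.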
D3 ag: activates the human D3 dopamine receptor. P35462. AID 652048. max activation, %. D3R DiscoveRx beta-arrestin cells, luminescence, 90 min. 410,000 compounds, 0.58% hits; in the data active means max activation above about 30%; further: 0% is about no effect
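Cells at 1500/well, incubated overnight, then treated with pinned compounds (dopamine as control) for 90 min at 37 degrees C. DiscoveRx reagent added for 30 - 60 minutes at room temperature; luminescence read.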
* marks the source's active call; other numbers are inactive results; i = inactive; ? = inconclusive; . = no result given; [ ] = remark or other dose. Unless noted, the call rests on the fitted dose curve; in most records, active means well fitted curve in the direction sought with a large enough effect; inconclusive means small, poorly fitted or top-dose-only effect, or another doubt; inactive means no such curve, though single readings can be large; an effect the other way counts as inactive or inconclusive.

SMILES | Integrin act MD | PTHR1 agonist | MBNL1-CUG inh | DRD3 antagonist | CBFb-RUNX1 inh | D3 ag
Cc1cc(C(=O)N/N=C/c2cc([N+](=O)[O-])ccc2O)c2ccccc2n1 | -10% | -60% | -3% | -65* | . | -10
O=S(=O)(NC(=NC1CCCCC1)c1ccccc1)c1ccccc1 | 0% | i | 0% | 11 | . | 10
Brc1cccc(OCCCCN2CCCCC2)c1 | ? | i | -16% | -92* | 6% | -29
COc1cc2cc(CCCOC(=O)c3cc(OC)c(OC)c(OC)c3)oc(=O)c2cc1OC | -27% | -22% | . | 16 | . | 55*
COc1ccc(C(c2nnnn2Cc2ccccc2)N2CCN(C/C=C/c3ccccc3)CC2)cc1 (stereo not drawn) | . | -4% | . | -96* | . | -16
O=C1[C@@H](Oc2ccccc2)[C@@H](c2cccnc2)N1c1ccccc1 | 0% | -5% | . | 19 | . | 10
Cc1ccc(NC(=O)CCSc2nc(-c3ccc4c(c3)OCO4)cc(C(F)(F)F)n2)c(C)c1 | . | -1% | . | . | . | 56*
CCCc1nnc(NC(=O)CCC(=O)N2CCN(CCOc3ccc(C)cc3)CC2)s1 | -31% | -4%[57.5 µM] | -8% | -17 | 18% | 70*
COc1cc(OC)cc(-c2noc([C@@H]3O[C@H](CO)[C@@H](O)[C@H]3O)n2)c1 | . | -29% | . | 51 | . | 8
CN(C(=O)COC(=O)c1ccccc1C(=O)c1ccccc1)c1ccccc1 | 19% | i | . | 7 | . | 2
COc1ccc(C(C)(O)c2nc(-c3cccc(C(C)C)c3)cs2)cc1 (stereo not drawn) | . | -36% | . | 71 | . | 5
CCN1CCN(Cc2ccc(NC(=O)c3cc(NC(=O)C(=O)c4c[nH]c5ccccc45)cc(OC)c3)cc2C(F)(F)F)CC1 | -59% | -18% | 3% | -54* | -3% | -8
O=C(CCc1ccccc1)NNC(=S)NCc1ccc(Cl)cc1 | 2% | -26% | -1% | 15 | . | 4
CCc1nnc(NC(=O)/C=C/c2cccs2)s1 | -24% | i | 21% | 13 | -1% | 3
CC(C)(C)c1ccccc1OCCOCCN1CCCCCC1 | -71% | i | -6% | -62* | -3% | -14
COCCN(C(=O)CSc1nnc(-c2cccc(OC)c2)n1C)c1c(N)n(Cc2ccccc2)c(=O)[nH]c1=O | . | . | -4% | . | 12% | .
CSc1ccccc1CNc1nc(NCC2CC2)nc2ccsc12 | . | -26% | . | 2 | . | -1
CC(C)n1nc(C(=O)OCC(=O)c2c[nH]c3ccccc23)c2ccccc2c1=O | 3% | -38% | -6% | 46 | -3% | 59*
CN1CCC(OC(=O)COc2ccc(C(C)(C)C)cc2)CC1 | -3% | i | -6% | -56* | 7% | -58
CC(=O)N1c2ccc(S(=O)(=O)N3CCC(C(=O)NC(C)c4ccccc4)CC3)cc2CC1C (stereo not drawn) | -34% | -6% | 3% | ? | . | 3
CN1CCN(CCOc2cccc(Cl)c2)CC1 | 13% | -15% | -17% | ? | -1% | 1
CCOc1ccc(CN2CCN(Cc3cccc4c3OCO4)CC2CCO)cc1 (stereo not drawn) | -13% | i | -11% | -61* | 6% | -19
O=S(=O)(c1ccc(Cl)cc1)N(CCCN1CCOCC1)Cc1cccs1 | 0% | i | -1% | -80* | -9% | -7
Fc1ccccc1C(c1nnnn1C1CCCC1)N1CCN(Cc2ccccc2)CC1 (stereo not drawn) | 2% | -3%[57.5 µM] | 11% | -18 | 8% | -17
c1cncc(-c2nc(-c3ccco3)cs2)c1 | -7% | -26%[57.5 µM] | ? | -63* | -23% | -4
SMILES | Integrin act MD | PTHR1 agonist | MBNL1-CUG inh | DRD3 antagonist | CBFb-RUNX1 inh | D3 ag
O=C(Nc1scc(-c2ccc(Br)cc2)c1C(=O)O)c1ccccc1F | 14% | -20% | . | 12 | . | 8
Cc1c(CC(=O)O)c(=O)oc2cc(OCc3ccc(Br)cc3)ccc12 | -4% | -15% | -2% | -9 | . | 4
COc1ccc2c(c1)c1c(c(=O)n(CCc3ccccc3)c(=O)n1Cc1ccc(F)cc1)n2C | . | -94% | . | . | . | -2
CCOc1ccc(OCCN(C)Cc2ccccc2)cc1 | 15% | i | 4% | -83* | -5% | -4
CCC1CCCCN1CCCCOc1cccc(Cl)c1 (stereo not drawn) | -65% | -1% | ? | -96* | . | -21
C[C@@H](CN1CC(=O)NC(=O)C1)N1CC(=O)NC(=O)C1 | . | . | . | . | . | -21
CCOC(=O)c1c(C)sc2c1N(C(=O)CCl)c1cc(Cl)ccc1S2 | -46% | -34% | -6% | -60* | -12% | -1
O=C(CCC(=O)N1CCN(c2cccc(Cl)c2)CC1)N1CCN(c2ccccc2)CC1 | 6% | -49% | 1% | 1 | . | 6
O=C(c1cccc(F)c1)N1CCC(N2CCCCCC2)CC1 | 9% | -11% | 2% | -74* | -1% | 3
CCCNC(=O)C1(C)CCN(CCOc2ccc(Cl)cc2)C1 (stereo not drawn) | . | -24% | . | -72* | . | -1
CC(C)c1ccc(NC(=O)CN2CCN(c3ccccn3)CC2)cc1 | -15% | 0% | 4% | -13 | . | 9
COc1ccc(CCN2CC(C(=O)Nc3cccc(C(C)=O)c3)CC2=O)cc1OC (stereo not drawn) | -13% | -51% | -18% | -61* | 6% | 16
Cc1cccc(NC(=O)Nc2ccc(S(N)(=O)=O)cc2)c1 | 16% | i | 8% | 7 | 5% | 3
COc1ccc(S(=O)(=O)N2CCN(C(=O)C3CC3)CC2)cc1Br | 37% | -23% | . | 6 | . | -3
Cc1ccc(CCC2C3=C(CCCC3=O)OC3=C2C(=O)CCC3)cc1 | 12% | i | -2% | ? | -2% | 30*
CN1CCN(C2=C(Cl)C(=O)N(c3ccc(Cl)cc3)C2=O)CC1 | -19% | i | 6% | -83* | -1% | 5

Source: PubChem
